The list is not random: actives were taken first. Their share in the collection is about 2.4%.
TLR9-MyD88 block = inhibitors of TLR9-MyD88 association in cells, primary screen, cell-based, CHO, BLA complementation, fluorescence; AID 504734, 2011; inhibition, % at 4.98 µM; Toll-like receptor 9 (Homo sapiens) + Myeloid differentiation primary response protein …; actives 0.21% (n = 340,000); CCF4 FRET ratio;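 active means inhibition above the mean over all tested compounds plus 3 SD, cut at about 21% in these data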
ABHD5 PLIN5 PPI = ABHD5-PLIN5 interaction inhibitors, primary screen, cell lysate, split luciferase complementation, luminescence. Perilipin-5 (Homo sapiens) + 1-acylglycerol-3-phosphate O-acyltransferase ABHD5 (Homo …. inhibition, % at 4 µM. actives 0.78% (n = 360,000). Split G. princeps luciferase complementation, 4 h;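 active means inhibition above the mean inhibition across every tested compound plus 3 SD, cut at about 22% in these data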
CRFR2-BP antag = antagonists of CRF-BP/CRF-R2 complex, primary screen, cell-based, HEK293, calcium dye fluorescence, uHTS | CRF-induced calcium fluorescence | inhibition, % at 11.8 µM | actives 0.59% (n = 350,000);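 active means inhibition of the ligand-induced calcium signal above about 50% at the single tested concentration, limit read from the data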
TLR4 MyD88 comp = inhibitors of TLR4-MyD88 association in cells, primary screen, cell-based, HeLa CL3-4, BLA complementation, FRET ratio; inhibition, % at 8.4 µM; actives 0.18% (n = 200,000); Toll-like receptor 4 (Homo sapiens) + Myeloid differentiation primary response protein …; AID 861, 2007; HeLa CL3-4 TLR4/MyD88 BLA complementation; in the data active means inhibition above about 25%
HTR2A ag = mouse Htr2a agonists via beta-arrestin recruitment, primary screen, cell-based, luminescence. activation, % at 7.6 µM. 5-hydroxytryptamine receptor 2A (Mus musculus), P35363. CHO-K1 mHTR2A beta-arrestin complementation; percent of 30 µM serotonin response. actives 0.66% (n = 360,000);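 active means activation above a run cutoff, the mean activation of all tested compounds plus 3 SD, cut at about 14% in these data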
NOD2-RIPK2 inh = NOD2-RIPK2 binding disruptors in cells, primary screen, fluorescence, CHO cells, BLA complementation; Receptor-interacting serine/threonine-protein kinase 2 (Homo sapiens), O43353; CCF4 ratio; inhibition, % at 4.98 µM; actives 0.38% (n = 360,000); AID 624267, 2012; in the data active means inhibition above about 21%
Target sequence (O43353 whole entry, looked up): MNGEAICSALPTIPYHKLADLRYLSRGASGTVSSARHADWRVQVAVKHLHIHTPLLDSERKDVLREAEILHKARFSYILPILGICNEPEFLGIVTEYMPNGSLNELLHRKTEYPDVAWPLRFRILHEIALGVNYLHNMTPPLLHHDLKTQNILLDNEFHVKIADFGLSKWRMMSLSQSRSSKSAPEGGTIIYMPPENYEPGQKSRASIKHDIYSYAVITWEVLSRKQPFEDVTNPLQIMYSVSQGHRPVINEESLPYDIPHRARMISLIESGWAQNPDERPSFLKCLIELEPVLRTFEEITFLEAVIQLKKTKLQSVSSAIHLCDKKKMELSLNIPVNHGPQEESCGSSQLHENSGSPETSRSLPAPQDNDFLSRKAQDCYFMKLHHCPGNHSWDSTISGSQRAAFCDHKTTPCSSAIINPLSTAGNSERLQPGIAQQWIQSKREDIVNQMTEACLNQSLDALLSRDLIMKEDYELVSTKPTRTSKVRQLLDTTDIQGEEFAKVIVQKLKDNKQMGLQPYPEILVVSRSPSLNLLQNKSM
NOD2-RIPK2 conf = NOD2-RIPK2 binding disruptors, retest, confirmation, fluorescence, CHO cells, BLA complementation, triplicate; shares compounds with NOD2-RIPK2 inh; CCF4 FRET; inhibition, % at 4.98 µM; actives 70% (n = 1,200);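 active means mean inhibition across replicates above a set limit taken from the earlier primary screen, cut at about 21% in these data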
BLA counter = counter-screen for NOD2-RIPK2 interaction inhibitors: BLA reporter; shares compounds with NOD2-RIPK2 inh; CHO BLA reporter, CCF4 FRET ratio, counterscreen; inhibition, % at 4.98 µM; actives 57% (n = 1,200);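 active means mean inhibition above the low-control mean inhibition plus three low-control SD, cut at about 11% in these data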
Hits are given with their value; – = inactive; · = no result shown.

SMILES	TLR9-MyD88 block	ABHD5 PLIN5 PPI	CRFR2-BP antag	TLR4 MyD88 comp	HTR2A ag	NOD2-RIPK2 inh	NOD2-RIPK2 conf	BLA counter
COc1ccc(C2=NN(c3ccc(C(=O)O)cc3)C(c3ccc(OC)c(OC)c3)C2)cc1 (stereo not given)	–	–	–	·	–	24.7	–	30.9
CC1(C(=O)NS(=O)(=O)c2ccc(C#N)cc2)CCN1C(=O)C1(c2ccccc2)CC1 (stereo not given)	·	–	·	·	–	–	·	·
CCOc1ccc(CNC(=O)CCc2cn(C)c3ccccc23)cc1OC	–	–	–	–	–	36.8	–	–
c1ccc(-c2nnc(-c3ccco3)n2-c2ccccc2)cc1	–	–	–	–	–	–	·	·
Cc1cccc(CN2CCN([C@@H]3CS(=O)(=O)N[C@H]3COCc3ccccc3)CC2)c1	·	–	·	·	–	–	·	·
NS(=O)(=O)c1ccc(NS(=O)(=O)c2ccc(NC(=O)c3ccc(-c4ccccc4)cc3)cc2)cc1	–	–	–	–	–	24	23	28
COc1ccc(NC(=O)C(c2ccccc2F)n2c(=O)c(-c3cc4ccccc4[nH]3)nc3ccccc32)cc1 (stereo not given)	·	–	·	·	–	50.3	46.6	68.5
Cc1ccnc(Sc2ccc([N+](=O)[O-])cn2)n1	–	–	–	–	–	–	·	·
Cc1cccc(C)c1-n1nnnc1C(c1ccnc2ccccc12)N1CCN(C/C=C/c2ccccc2)CC1 (stereo not given)	·	–	·	·	–	–	·	·
O=C(Cn1ncc(Cl)c(Cl)c1=O)NCC1CCCCC1	–	–	–	–	–	21	29	–
CCCCNc1c(-c2ccc(OC)c(Sc3ccc(OC)cc3)c2)nc2ccccn12	–	–	–	·	–	–	·	·
CCOC(=O)c1ccc(O)c(-n2cc3c(c2-c2ccccc2)c(=O)n(C)c(=O)n3C)c1	·	–	·	·	–	–	·	·
COc1ccc(/C=C2/Sc3ccc(C(=O)NCCN4CCCCCC4)cc3NC2=O)cc1	–	–	–	·	–	24	–	–
O=C(c1ccccc1Cl)N(Cc1ccc(Br)cc1)N1C(=O)CCC1=O	–	–	–	–	–	22.6	–	–
O=C(NCc1cccc(C(F)(F)F)c1)c1ccc2sc(C3=C[C@@H](O)[C@@H](O)[C@@H](CO)O3)nc2c1	·	–	·	·	–	–	·	·
COc1ccc(OC)c(N=c2ssnc2Cl)c1	–	–	–	–	–	–	·	·
CCCCCn1c2c(c(=N)c3ccccc31)CCC2	–	–	–	·	–	–	·	·
CC1(C(=O)NCCC#N)CCN1C(=O)Cc1ccc(-c2ccccc2)cc1 (stereo not given)	·	–	·	·	–	–	·	·
Cc1ccc2c(c1)=N/C(=N\c1[nH]c(O)c3ccccc13)N=2	–	–	–	·	–	29	51	48
CN1C(=O)c2cccc3c(S(=O)(=O)N(C)C)ccc1c23	–	–	–	·	–	22	–	16
O=c1c(Cl)c(O)c2cccc3c4ccccc4n1c23	–	–	–	–	–	–	·	·
O=C(/C=C/c1c[nH]c2ccccc12)c1ccccc1	–	–	–	–	–	30	30	35
Cc1nc2ccc(C(=O)N3c4ccccc4N=C(c4ccc5c(c4)OCO5)C3C(=O)NCc3ccccc3)cc2[nH]1 (stereo not given)	·	–	·	·	–	–	·	·
CNc1nc(NCC2CCCCC2)c2sccc2n1	·	–	·	·	–	–	·	·
O=C(NCc1cccnc1)c1cc(C2CCCN(S(=O)(=O)c3cccc4cccnc34)C2)on1 (stereo not given)	·	–	·	·	–	–	·	·
SMILES	TLR9-MyD88 block	ABHD5 PLIN5 PPI	CRFR2-BP antag	TLR4 MyD88 comp	HTR2A ag	NOD2-RIPK2 inh	NOD2-RIPK2 conf	BLA counter
NC(=O)c1ccc2c(=O)c(O)c(-c3cc(Cl)c(N)c(Cl)c3)[nH]c2c1	–	–	–	·	–	38	30	29
Cc1ccc2oc(NC3=NC4(CCCC4)C4=C(CCCC4=O)N3)nc2c1	·	–	·	·	–	–	·	·
COc1nn(-c2ccccc2)c(=O)c(Cl)c1Cl	–	–	–	·	–	26.9	26.7	–
CCOC(=O)C1(CCCc2ccccc2)CCN(C(=O)c2ccoc2)CC1	–	–	–	–	–	45	–	–
COc1cccc(NC(=O)C2(C)CCN2Cc2ccc(-c3ccccc3)o2)c1 (stereo not given)	·	–	·	·	–	–	·	·
Cc1ccccc1NC(=O)c1sc2nc3c(c(-c4ccco4)c2c1N)CCCC3	–	–	–	–	–	39	51	56
Cc1ccc(NC(=O)CN(C)C(=O)Cc2ccc(Cl)c(Cl)c2)cc1	–	–	–	·	–	–	·	·
Cc1nn(-c2ccccc2)c2c1P(=O)(O)/C(=C1\N(C)c3ccccc3C1(C)C)C=N2	–	–	–	–	–	24.4	–	18.8
Cc1cc(N2CCN(C)CC2)ccc1NC(=O)c1c2c(nc3ccccc13)CCN(Cc1ccccc1)C2	–	–	–	–	–	34	47	–
O=C(Nc1ccc2ccccc2c1)C(c1ccccc1F)n1c(=O)c(-c2cc3ccccc3[nH]2)nc2ccccc21 (stereo not given)	·	–	·	·	–	44.9	41.8	66.7
CN(C)c1ccc(C=Cc2ccnc3ccccc23)cc1N	·	–	·	·	–	33	32	33
CCc1ccc2c(c1)C1(NN=C(c3ccc(C)cc3)S1)C(=O)N2 (stereo not given)	–	–	–	–	–	25	–	–
